What all share (assay): NCI-60 one-dose screen, 48 h (100 = growth as untreated, 0 = no growth, -100 = all killed)
Common to all, as to settings: 10 µM unless noted

In test [1] the test system is HCT-15 colon.
Test [2] has as its system HT29 colon.
The test system of test [3] is SNB-75 CNS.
The subject of test [4] is SNB-19 CNS.
Test [5] deals with U251 CNS.
Test [6] concerns PC-3 prostate.
The test system of test [7] is SK-MEL-5 melanoma.
In test [8] the test system is UACC-62 melanoma.
The subject of test [9] is LOX IMVI melanoma.
Test [10] relates to SK-MEL-28 melanoma.
Test [11] has as its system SK-MEL-2 melanoma.
Test [12] deals with EKVX NSCLC.
In test [13] the test system is SN12C renal.
Test [14] relates to UO-31 renal.
Test [15] deals with TK-10 renal.
The test system of test [16] is ACHN renal.
The test system of test [17] is CAKI-1 renal.
The subject of test [18] is A498 renal.
The test system of test [19] is MOLT-4 leukemia.
Test [20] concerns CCRF-CEM leukemia.

The values that follow come from PubChem BioAssay (NCI).

Structures are written as SMILES. About 83,000 compounds went through this panel and 20% of them were active in at least one assay; those are over-represented in the sample as a whole.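 Plates (96-well) were seeded with cells, treated with compound at one concentration, and incubated for 48 hours before percent growth was determined.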 Values without a mark were called inactive. Active and inactive are the calls of the source. Rule for the calls: active = growth percent below 10; inactive = the rest.

Regarding `C#CCOc1ccc(-c2csc(NC(=O)C=C)n2)cc1NS(=O)(=O)c1cccc2c(N(C)C)cccc12`, the growth in [1] is -9.26% (active); in test [2], 12.6%; in test [3], 1.15% (active); in test [4] it was 71.2%; in test [5], 47.7%; in test [6] it was 53.6%. The growth in [7] was 63.6%; in test [8], 37.1%; in test [9], -91% (active); in test [10] it was 14.9%; in test [11] it was 69.4%; in [12] it was 66.1%. In addition, the growth was 31.2% in test [13]; 21.9% in test [14]; 63% in test [15]; 9.85% (active) in test [16]; 36.2% in test [17]; 79.8% in test [18]. In [19], the growth is 1.79% (active).

On to `COc1ccccc1/C=C/C(=O)c1nnn(-c2ccc(F)cc2)c1C`, for which the growth in [1] is 22.9%; in test [2], 4.8% (active); in [3] it was 40.6%; in test [4], 63.2%; in test [5] it was 36.3%; in [6] it was 68.9%. Moreover, the growth is 79.3% in [7]; 59.4% in [8]; 2.13% (active) in test [9]; 75.2% in test [10]; 93.2% in [11]; 69.3% in test [12]. In addition, the growth in test [13] is 68.5%; in test [14] it was 38.1%; in test [15] it was 110%; in test [16], 46.1%; in [17], 38.5%; in test [20], 14%. The growth in test [19] is 45%.

`N#C/C(=C\c1ccc(-c2ccc(Cl)cc2)o1)C(=O)Nc1ncc(Cc2ccc(Br)cc2)s1`: the growth in [1] was 15.3%; in test [2], 7.27% (active); in test [3], -18.1% (active); in test [4], 3.38% (active); in [5], -81.9% (active); in test [6], 9.73% (active). The growth in test [7] is 51.9%; in [8], 1% (active); in [9], -69.7% (active); in [10] it was 11%; in test [11] it was 83.1%; in [12] it was 19.6%. Also, the growth was -29.9% (active) in test [13]; 52.9% in test [14]; -35.6% (active) in [15]; -34.6% (active) in test [16]; -7.28% (active) in test [17]; -25.5% (active) in [18]. For the same compound, the growth in [19] was 55.8%.

Take `CCc1cccc2c3c(sc12)C(c1ccc(F)cc1)C(C#N)=C(/N=C/c1ccc(Cl)cc1)O3` (configuration not stated): the growth was 12.9% in test [1]; -18.9% (active) in [2]; 34.8% in test [3]; 27.1% in [4]; 14.5% in [5]; 21.7% in [6]. The growth in [7] was 32.4%; in test [8], 23.8%; in [9], 30.3%; in [10] it was 61.9%; in test [11] it was -7.31% (active); in test [12] it was 47.8%. Besides, the growth in [13] is 32.4%; in test [14], 39.2%; in [15], 93.5%; in test [16], 32.3%; in [17] it was 41.5%; in [20], 20.7%. Further, in test [19], the growth was 25.4%.

As for `COC(=O)c1cccc(NC2=C(Cl)C(=O)C(C)=C(C)C2=O)c1`, the growth was 112% in [1]; 105% in [2]; 60.7% in [3]; 87% in test [4]; 102% in [5]; 71.9% in test [6]. Also, the growth was 95.6% in test [7]; 85.5% in [8]; 69% in test [9]; 110% in [10]; 98% in test [11]; 92.2% in test [12]. The growth in [13] was 92.6%; in test [14], 89.4%; in test [15] it was 150%; in test [16], 104%; in test [17], 94.2%; in [18], 87.7%. Also, the growth in test [19] was 11.3%.

In the case of `O=C1[C@@H]2Cc3c([nH]c4ccccc34)[C@H](c3ccc(Cl)cc3)N2C(=O)CN1C1CCN(Cc2ccccc2)CC1`, the growth in test [1] is 35%; in test [2] it was 25%; in test [3], 43.8%; in test [4], 66%; in [5] it was 56.5%; in test [6], 38.8%. The growth in [7] is 62.3%; in test [8], 75.4%; in [9], 20.7%; in [10], 77.8%; in test [11] it was 82.3%; in [12], 47.1%. Moreover, the growth was 46.4% in test [13]; 26.3% in test [14]; 81% in test [15]; 49.4% in test [16]; 27.3% in test [17]; 57.5% in [18]. Besides, the growth in test [19] is 27%.

For `CNCCN(C)c1ccc(Nc2cc(NC3CC3)n3ncc(C#N)c3n2)cc1NC(C)=O`, the growth in test [1] is 9.77% (active); in [2] it was 16.4%; in test [3] it was -24.3% (active); in test [4] it was 10.1%; in test [5], 5.12% (active); in test [6], 10.7%. The growth in test [7] was -1.54% (active); in test [8], -24.9% (active); in test [9] it was -25.7% (active); in test [10] it was 13%; in [11], -20.4% (active); in [12], 7.67% (active). The growth in test [13] was 22.4%; in test [14], 6.68% (active); in test [15] it was -29.9% (active); in test [16], 15.1%; in [17] it was -36.6% (active); in test [18], -36.5% (active). The growth in [19] was 8.27% (active).

For `Cc1ccc([C@H]2c3[nH]c4ccccc4c3C[C@H]3C(=O)N(CCCCCCC(=O)NO)CC(=O)N23)s1`, the growth in test [1] is 93.6%; in test [2] it was 56%; in test [3], 35.8%; in [4], 62.7%; in test [5], 65%; in test [6], 61.9%. In addition, the growth in test [7] is 40.5%; in [8] it was 33.3%; in test [9] it was -93.2% (active); in test [10] it was 48.3%; in [11] it was 84.9%; in test [12], 69.4%. Moreover, the growth in [13] was 85.1%; in test [14], 71.9%; in test [15], 64.2%; in [16] it was 85.5%; in [17] it was 60.3%; in [20], 22%. For the same compound, the growth in test [19] is 12.5%.
